For 41 compounds, inhibition results are on record in PubChem BioAssay AID602405 (Broad Institute, 2012).

Hit rate of the full screen: of about 360,000 compounds, about 350 (0.097%) were called active. This excerpt belongs to a sample that is enriched for actives. A number with no mark means an inactive call. Cut-off read from the data, not from the text of the source: active = inhibition above about 16% (passing the limit was not always enough); inconclusive = no clear call, values can overlap the other calls; inactive = below that.

The subject of this experiment is UDP-N-acetylbacillosamine N-acetyltransferase PglD (Campylobacter jejuni). The experiment can be described thus: blockers of PglD enzyme activity – biochemical, DTNB colorimetric, single point, primary screen (AID 602405). The settings on record: purified PglD enzyme, DTNB colorimetric CoA detection; at 12.5 µM; active compounds read high.
With `C[C@H](CO)N1C[C@H](C)[C@H](CN(C)S(=O)(=O)c2ccccc2)Oc2cc(Br)ccc2S1(=O)=O`, the inhibition (usually the change of the read-out against control, counted positive when it falls) was -0.169%.
For the compound `C[C@H]1CN([C@@H](C)CO)C(=O)c2cc(N(C)C)ccc2O[C@@H]1CN(C)S(=O)(=O)c1ccc(Cl)cc1`, the inhibition was 14.8%.
With `O=C(NNC(=O)c1ccco1)Nc1ccccc1`, the inhibition was 3.41%.
Take `C[C@H](CO)N1C[C@H](C)[C@H](CN(C)Cc2ccc(C(=O)Nc3ccccc3N)cc2)Oc2c(NC(=O)Nc3ccccc3)cccc2C1=O`: the inhibition was 1.92%.
To `O=C(NCC[C@@H]1CC[C@@H](NC(=O)Nc2cc(F)ccc2F)[C@H](CO)O1)Nc1ccc(Cl)cc1` belongs 0.614%.
Consider `CN1C(=O)c2cc(NC(=O)C3CC3)ccc2OC[C@@H]2O[C@H](CC(=O)NCC3CCCCC3)CC[C@@H]21`, for which the inhibition is 0.676%.
The value for `O=C(CC1CC1)Nc1ccc2c(c1)[C@@H]1C[C@@H](CC(=O)NC3CCCCC3)O[C@@H](CO)[C@@H]1O2` was 0.63%; that for `C[C@@H]1CN([C@@H](C)CO)C(=O)c2cc(NC(=O)Cc3ccccc3)ccc2O[C@@H](C)CCCCO[C@H]1CN(C)C(=O)Nc1cccc2ccccc12` was -0.256%.
Regarding `CO[C@H]1CN(C)C(=O)c2ccc(NC(=O)C3CC3)cc2OC[C@@H](C)N(C)C[C@H]1C`, the inhibition is 4.48%.
As to `CSCCC(NC(=O)c1ccccc1)C(=O)N1CCCCCCC1` (stereo unspecified), the inhibition was 6.24%.
In the case of `C[C@@H]1CCCCO[C@@H](CN(C)S(=O)(=O)c2ccccc2)[C@H](C)CN([C@H](C)CO)C(=O)c2cc(NC(=O)CCC(F)(F)F)ccc2O1`, the inhibition was 0.918%.
Consider `CCCNC(=O)N(C)C[C@@H]1Oc2cc(-c3ccccc3)ccc2S(=O)(=O)N([C@H](C)CO)C[C@H]1C`, for which the inhibition is 3.76%.
As to `Cc1ccc(C2=C/C(=C\c3cccnc3)C(=O)O2)cc1`, the inhibition is 49.3% (active).
In the case of `CCCNC(=O)N1[C@H](C#N)[C@@H](c2ccc(C3=CCCC3)cc2)[C@H]1CO`, the inhibition was 10.3%.
For the compound `Cc1ccc(S(=O)(=O)N2CCC(C(=O)NCC3CCCO3)CC2)cc1` (stereo unspecified), the inhibition is 34.1% (active).
For `CC(C)CCNC(=O)c1ccc2c(Cl)c3c(nc2c1)CCC3`, the inhibition was 58.9% (active).
For `COC(=O)C[C@@H]1CC[C@H]2[C@@H](COC[C@H](O)CN2C(=O)Nc2ccccc2OC)O1`, the inhibition was -0.947%.
Regarding `O=C(COc1ccc(Br)cc1)OCC(=O)c1ccc[nH]1`, the inhibition is 0.716%.
For `COc1cccc(-c2ccc3c(c2)O[C@H](CN(C)Cc2ccncc2)[C@H](C)CN([C@H](C)CO)S3(=O)=O)c1`, the inhibition was -0.814%.
The value for `COc1ccc(CNC(=O)C[C@H]2CC[C@@H]3[C@H](COc4ccc(NC(=O)C5CC5)cc4C(=O)N3C)O2)cc1` was -0.548%; that for `COc1cccc(S(=O)(=O)N2CCCCN3[C@H](CO)[C@H](c4ccc(-c5ccncc5)cc4)[C@H]3C2)c1` was 2.87%.
Regarding `COc1ccc(NC(=O)Nc2ccc3c(c2)C(=O)N([C@@H](C)CO)C[C@H](C)[C@H](CN(C)C(=O)Nc2ccccc2)OCCCC[C@@H](C)O3)cc1`, the inhibition is 1.95%.
Regarding `COc1ccccc1-c1cnc2c(c1)C(=O)N([C@@H](C)CO)C[C@@H](C)[C@H](CN(C)Cc1cccnc1)O2`, the inhibition is 1.03%.
As for `C=CCOC(=O)C1=C(C)NC(C)=C(C(=O)OCC=C)C1c1cccs1`, the inhibition is -1.12%.
For `COc1ccc(NC(=O)N(C)C[C@H]2OCCCC[C@@H](C)Oc3ccc(NC(=O)NC4CCCCC4)cc3C(=O)N([C@@H](C)CO)C[C@H]2C)cc1`, the inhibition is 4.17%.
As to `O=C1c2ccccc2S(=O)(=O)N1Cc1c(F)cccc1Cl`, the inhibition was -4.6%.
To `O=C(c1ccccc1)N1C[C@H]2[C@@H](c3ccccc31)[C@H](CO)N2Cc1ccccc1F` belongs -1.39%; to `C[C@H](CO)N1C[C@H](C)[C@H](CN(C)C(=O)Nc2ccc(C(F)(F)F)cc2)Oc2ccc(N(C)C)cc2CC1=O`, 1.24%.
Consider `COc1ccccc1S(=O)(=O)N1CC[C@@H]2[C@H](CO)Nc3ccc(-c4ccccc4F)cc3[C@@H]21`, for which the inhibition was 2.37%.
As for `COCCNC(=O)C[C@H]1CC[C@@H]2[C@H](COc3ccc(NC(=O)Nc4cccc(F)c4)cc3C(=O)N2C)O1`, the inhibition is 0.139%.
Consider `Cc1noc(C)c1NC(=O)N(C)C[C@H]1OCCCC[C@H](C)Oc2ccc(NC(=O)Nc3ccc4c(c3)OCO4)cc2C(=O)N([C@H](C)CO)C[C@@H]1C`, for which the inhibition was 3.46%.
Regarding `Cc1noc(C)c1NC(=O)N(C)C[C@@H]1Oc2ccc(NC(=O)Nc3ccc4c(c3)OCO4)cc2C(=O)N([C@H](C)CO)C[C@H]1C`, the inhibition was -1.03%.
The value for `CC(C)CCNC(=O)c1[nH]c(C(F)(F)F)nc1-c1ccccc1` was -5.32%; that for `C[C@H]1CN([C@@H](C)CO)C(=O)c2cc(/C=C/c3ccccc3)cnc2O[C@@H]1CN(C)C(=O)NC1CCCCC1` was 4.19%; that for `O=C(C[C@H]1C=C[C@H](NC(=O)Nc2cc(F)ccc2F)[C@H](CO)O1)Nc1ccccc1` was -2.58%.
Turning to `CC(C)NC(=O)Nc1ccc2c(c1)C(=O)N([C@H](C)CO)C[C@@H](C)[C@@H](CN(C)S(=O)(=O)c1ccc(Cl)cc1)OCCCC[C@H](C)O2`, the inhibition was 1.05%.
On to `CO[C@H]1CN(C)C(=O)c2ccc(NC(=O)c3cnccn3)cc2OC[C@@H](C)N(C(C)=O)C[C@H]1C`, for which the inhibition is -1.18%.
The value for `Cc1noc(C)c1NC(=O)N(C)C[C@H]1Oc2c(NS(=O)(=O)c3cccs3)cccc2C(=O)N([C@@H](C)CO)C[C@@H]1C` was 0.536%; that for `COc1ccc(S(=O)(=O)Nc2ccc3c(c2)C(=O)N([C@H](C)CO)C[C@@H](C)[C@H](CN(C)S(=O)(=O)c2ccc(C)cc2)O3)cc1` was 4.85%; that for `COc1cccc(CNC(=O)C[C@H]2CC[C@@H](NC(C)=O)[C@@H](CO)O2)c1` was -2.55%.
Consider `O=C(NCCS(=O)(=O)NCc1ccc(Cl)cc1)c1ccccc1`, for which the inhibition is 0.839%.
